This is an account of results in PubChem BioAssay.

Values without a mark were called inactive. No rule for the calls is given here.

The target in the assay is Pantothenate synthetase (Mycobacterium tuberculosis (strain ATCC 25618 / H37Rv)) (UniProt P9WIL5). Put plainly: Coupled enzyme confirmation of inhibitors against recombinant Mtb PanC (AID 375).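 Also: 0% = full reaction with vehicle and 100% = no enzyme background.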 To be noted: coupled enzyme assay; at 10 µM, active compounds read high.
Sequence of Pantothenate synthetase (Mycobacterium tuberculosis (strain ATCC 25618 / H37Rv)) (P9WIL5 whole entry, looked up): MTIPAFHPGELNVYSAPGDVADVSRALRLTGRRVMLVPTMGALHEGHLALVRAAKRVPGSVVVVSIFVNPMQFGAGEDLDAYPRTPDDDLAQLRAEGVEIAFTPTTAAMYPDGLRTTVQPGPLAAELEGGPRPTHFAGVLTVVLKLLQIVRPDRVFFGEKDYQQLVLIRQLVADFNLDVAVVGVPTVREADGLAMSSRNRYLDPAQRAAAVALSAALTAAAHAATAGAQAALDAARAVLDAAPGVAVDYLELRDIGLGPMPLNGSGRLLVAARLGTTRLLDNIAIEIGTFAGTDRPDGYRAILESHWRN
Usually inhibition stands for the drop in the measured response relative to a control, in per cent. Regarding `COc1ccc(CCn2c(-c3ccco3)nc3nc4ccccc4nc32)cc1`, the inhibition is 0%.

In the case of `CC1=C(n2nnc3ccccc32)C(c2ccccc2)C(C#N)=C(N)O1` (configuration not stated), the inhibition is 5%.

On to `Cc1cc(C)cc(N(CC(=O)Nc2cccc(C)n2)S(=O)(=O)c2c(C)noc2C)c1`, for which the inhibition was 0%.

In the case of `Cc1ncc([N+](=O)[O-])n1CCO`, the inhibition is 1%.

With `O=C(CN1C(=O)c2ccccc2S1(=O)=O)NCc1ccccc1Cl`, the inhibition is 0%.

Regarding `CC(=O)N(c1ccc(Br)cc1)C1C=CS(=O)(=O)C1` (configuration not stated), the inhibition was 2%.

Consider `Cc1nc2c3cnn(-c4ccccc4)c3ncn2n1`, for which the inhibition was 7%.

Turning to `CCOC(=O)c1[nH]c2ccc(F)cc2c1NC(=O)C(C)N1CCc2cc(OC)c(OC)cc2C1` (configuration not stated), the inhibition was 3%.

In the case of `Cn1cnc2cc(NC(=O)c3ccc(Cl)cc3)ccc21`, the inhibition was 0%.

For `C=CCn1c(Cc2cccs2)nnc1SCC(=O)Nc1ccc(OC)c(OC)c1`, the inhibition is 0%.

In the case of `CN(C)c1ccc(NC(=O)Cn2cc3c(n2)CCCC3)cc1`, the inhibition is 0%.

For the compound `COCCCNCC(=O)Nc1ccc(OC(F)(F)F)cc1`, the inhibition was 3%.

`CCOc1ccc(-c2nnc(SCC(=O)N3CCN(c4ccccc4)CC3)o2)cc1`: the inhibition is 0%.

`C=CCSc1nnc(-c2ccc(Cl)cc2Cl)o1`: the inhibition was 5%.

Consider `Cc1nonc1NC(=O)c1ccccc1Br`, for which the inhibition was 1%.

`CCCc1cc(=O)n2[nH]cnc2n1`: the inhibition is 0%.

As for `CCOC(=O)C1CCCN(C(=O)c2cc3c(=O)n4cccc(C)c4nc3n2C)C1` (configuration not stated), the inhibition was 0%.

As for `CCOC(=O)c1ccc(N=c2sc(C(=O)OC)cc(=O)n2Cc2ccco2)cc1`, the inhibition was 0%.

Turning to `CCOC(=O)C1=C[C@]2(CC)CCCN3CCc4c(n1c1ccccc41)[C@@H]32`, the inhibition was 4%.

As for `O=C(Cn1cc2c(n1)CCCCC2)N1CCc2ccccc2C1`, the inhibition is 0%.

Turning to `O=C(NCCN1C(=O)C2C3C=CC(C3)C2C1=O)N1CCCCC1` (configuration not stated), the inhibition is 0%.

Consider `Cc1ccc(CNC(=O)CCCn2c(=O)c3ccccc3n(CC(=O)NCc3ccco3)c2=O)cc1`, for which the inhibition was 0%.
